CSC inhib: blocks cancer stem cells | cancer stem cell-like cells viability, luminescence | inhibition, % at 7.5 µM | hit rate 1.1% among 300,000 | AID 2717; in the data active = inhibition above about 75%; tested in HMLE shEcad cells
SKKanGAS inh: inhibitors of SKKanGAS S. pyogenes growth in kanamycin (SK-promoter or general growth effect); BacTiter-Glo, 6 h; inhibition, % at 7.5 µM; hit rate 1.3% among 300,000; AID 1662;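 active = mean replicate score, as percent of positive control median, at least 50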;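 note: strain carries kanamycin resistance gene driven by streptokinase promoter and grows in 40 µg/ml kanamycin; loss of luminescence reflects streptokinase promoter inhibition or plain growth inhibition; 0% = median of DMSO wells and 100% = positive control at its reference dose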
GRIN3A LBD mod: modulators (binders) of human NR3A ligand-binding domain; NR3A LBD differential scanning fluorimetry, Tm shift; 0% = protein alone, 100% = glycine-bound protein; Tm shift relative to glycine control, % at 25 µM; hit rate 2.5% among 340,000; AID 1259313;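 active = melting temperature shift of at least 10% of the positive control shift, at one fixed dose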
Mdm2 MdmX PPI: human Mdm2/MdmX binding inhibition; O15151+Q00987; SaOS-2 split-luciferase Mdm2/MdmX complementation, luminescence; inhibition, % at 8 µM; hit rate 3% among 330,000;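 active = inhibition of at least 50% at 8 µM in the primary screen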
MPTP block: permeability transition pore inhibition | isolated mouse mitochondria, Ca2+ swelling absorbance, 30 min | inhibition, % at 10 µM | hit rate 1.4% among 360,000 | AID 602449;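 active = inhibition of 50% or more, scaled per plate between neutral and stimulator controls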;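 note: 0% = DMSO wells given calcium and 100% = 1 mM EGTA wells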
Beta cell apopt: blocks beta cell apoptosis; AID 435005; hit rate 0.8% among 300,000; INS-1E cytokine-induced death, ATP luminescence, 48 h; percent of positive-control rescue, neutral wells zero; protection from apoptosis, % (test concentration not listed);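 active = Every replicate reaches about 75%, or at least half do and their mean reaches it too, limit read from the data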;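 note: 0% = cytokine-treated negative control wells and 100% = positive control rescue; higher means more ATP so stronger rescue from cytokine killing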
* hit, by the source's call; · = no result given. The list is not random: actives were taken first. Their share in the collection is about 6.9%.

SMILES | CSC inhib | SKKanGAS inh | GRIN3A LBD mod | Mdm2 MdmX PPI | MPTP block | Beta cell apopt
CCC(=O)Nc1ccc(/C(C)=N\NC(=O)c2ccc(OC)cc2)cc1 | -10 | -1 | 19* | 1 | -1 | 0
Cc1ccc2c(c1)N(C(=O)CCC(=O)NCCCN1CCC(Cc3ccccc3)CC1)CCO2 | 3 | -2 | -2 | 37 | 21 | 99*
Cc1csc(NC(=O)CCC(=O)N(CC(=O)NC2CCCCC2)c2ccccc2)n1 | -11 | -5 | 0 | 8 | 0 | -9
CCc1nc2c(OCc3c(C)noc3C)cccn2c1N(C)C(=O)C(C)C | · | · | · | · | 1 | ·
COc1ccc(/C=N/NC(=S)N[C@H]2CC3CCC2C3)cc1 (some centres not stated) | 37 | 39 | 26* | 12 | 1 | -4
COc1ccc(/C=N/NC(=O)c2cc3c(ccc4ccccc43)o2)cc1OC | -8 | · | 20* | 12 | -1 | 15
Cc1ccccc1NCC(=O)N/N=C\c1ccc2c(c1)OCO2 | 4 | -14 | -6 | 10 | 1 | -11
CN(CC1CCCO1)S(=O)(=O)c1ccc(C(=O)Nc2nnc(-c3ccccc3)o2)cc1 (configuration not stated) | 21 | 84* | -2 | 24 | 0 | 6
COC(=O)c1ccc(Cn2nc(-c3ccc(C)cc3)ccc2=O)cc1 | -6 | 8 | -1 | 15 | 3 | -9
CCn1c(C)nc2cc(C(=O)N/N=C/c3ccc(O)c(O)c3O)ccc21 | · | -3 | -1 | · | 1 | ·
CN1CCN(c2ncnc3c2ncn3[C@H]2CN(Cc3ccc4c(c3)OCO4)C[C@@H](CO)O2)CC1 | · | · | · | · | 0 | ·
CCn1cc(C(=O)O)c(=O)c2cc(F)c(N3CCN(C(=S)Nc4ccc(OC)cc4)CC3)cc21 | · | 68* | 0 | 13 | 6 | -3
CC(C)Cn1cnc2c1c(=O)[nH]c(=O)n2Cc1ccccc1 | · | 3 | 3 | 3 | 0 | ·
CCn1c(NC(=O)c2cccc(Cn3cc(Cl)cn3)c2)nc2ccccc21 | 22 | 85* | -14 | 43 | 1 | ·
CC1CCc2c(sc3ncn(N)c(=N)c23)C1 (configuration not stated) | 5 | 0 | -1 | -2 | 1 | 0
O=Cc1ccc(-c2ccccc2C(=O)O)o1 | -9 | -8 | 1 | 6 | -2 | -1
CCOC(=O)c1cccc(NC(=O)COc2nsnc2N2CCOCC2)c1 | 17 | -13 | 0 | 15 | 0 | -1
COc1ccc(NC(=O)CSc2nc3nc(-c4cccs4)cc(C(F)(F)F)c3c(=O)[nH]2)c(OC)c1 | 14 | 54* | 1 | 1 | 23 | -3
O=C(CCC1CCCC1)c1c(O)c2ccccc2oc1=O | 40 | 54* | -10 | 30 | 12 | 7
COc1cccc(C2C3=C(N=c4s/c(=C\c5ccc(OCC(=O)O)cc5)c(=O)n42)c2ccccc2CC3)c1 (configuration not stated) | 22 | 102* | 2 | 23 | · | 3
Brc1ccc(CN2CCN(Cc3c[nH]c4ccccc34)CC2)cc1 | 6 | 0 | -2 | 40 | 3 | 88*
COC(=O)c1ccc(CNC(=O)Cn2cnc3c(NCc4ccccc4)ncnc32)cc1 | · | · | 4 | 27 | 0 | ·
COc1ccccc1C1C(C#N)=C(N)N(N(C)C)C2=C1C(=O)CC(C)(C)C2 (configuration not stated) | -7 | -2 | 1 | -3 | 0 | 2
O=C(CCn1cccn1)Nc1ccc(-c2ccno2)cc1 | 5 | 1 | -5 | 3 | 2 | -1
Cc1cccc(C)c1NC(=O)CN(C)C(=O)Cc1cccc(C(F)(F)F)c1 | -3 | -2 | 12* | 15 | 1 | 0
CC(=C\c1ccccc1)/C=C1/SC(=S)N(CCCC(=O)O)C1=O | 11 | 24 | -2 | -5 | 1 | 1
CC(=O)N1CCN(S(=O)(=O)c2cccc(C(=O)NNC(=O)Cn3nc(C)cc3C)c2)CC1 | · | · | 1 | -18 | -1 | -7
COC(=O)c1ccc(CN2CCCC(CCC(=O)NCc3ccc(C)o3)C2)cc1 (configuration not stated) | -10 | 5 | 0 | 16 | -1 | -4
CC(C)(C)C(=O)N1N=C(c2ccc(NS(C)(=O)=O)cc2)CC1c1cccs1 (configuration not stated) | 0 | 50* | -5 | 8 | 1 | -2
Cc1nc(N)sc1C(=O)N/N=C/c1ccc([N+](=O)[O-])cc1 | -9 | -2 | -2 | 11 | 0 | ·

Source: PubChem BioAssay
